Screening results deposited in PubChem BioAssay by National Center for Advancing Translational Sciences (NCATS).
The list is not random: actives were taken first. Their share in the collection is about 21%.
Shiga inhibitor – inhibitors of Shiga toxin in Vero cells; Vero cells, Shiga toxin protein synthesis inhibition reporter; inhibition, % at 38.7 µM; 290,000 compounds, 9.2% hits; AID 2315; in the data active = inhibition mostly above about 28%, no sharp cut-off; inactive = mostly below about 43%; note: 0% is about no effect
CHX counter – affects cycloheximide protein synthesis inhibition readout, counter-screen; cell reporter, cycloheximide protein synthesis inhibition counterscreen; 300,000 compounds, 12% hits; max response, %; in the data active = max response mostly above about 13%, no sharp cut-off; inactive = mostly below about 14%; note: read at 38.3 µM for the half of the compounds with a filed dose; 0% is about no effect
Pf growth 96h – P. falciparum growth inhibition at 96 hours; P. falciparum luciferase reporter growth, 96 h; AID 504834; Potency, µM (series often up to 28.7 µM), without a hit: at the highest dose activity change, negative = inhibition, usual class: inhibitors; 320,000 compounds, 6.9% hits; note: potency is the fitted concentration of half-maximal effect; % is set by controls: 0 for no effect and ±100 for the full control effect
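Delayed-death screen, second-generation endpoint: infected erythrocytes, 2% hematocrit, 0.05% parasitemia final; 96 hours at 37 C, 5% CO2; luciferase detection reagent; luminescence decrease equals reduced growth.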
AMA1 RON2 block – AMA1-RON2 (P. falciparum) interaction inhibition | AlphaScreen AMA1-biotinylated RON2 peptide binding | Potency, µM (titrated, usually from 58.2 µM), for the others: at the top dose activity change, negative = inhibition, hits mostly inhibitors | 360,000 compounds, 0.2% hits;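 note: potency is the fitted concentration of half-maximal effect; 0% = vehicle wells and -100% = peptide control; nearly all actives have a fitted effect of over 45% in size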
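AMA1 (3D7) with his tag at 25 nM final met compounds first, then biotinylated RON2 peptide at 25 nM; detection used donor plus acceptor beads, 10 µg/mL apiece, read by AlphaScreen after 30 min at room temperature.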
Pf growth 48h – inhibits P. falciparum growth in the first generation, 48 h | P. falciparum luciferase growth in erythrocytes, 48 h | Potency, µM (titrated, usually from 28.7 µM), for the others: at the highest dose activity change, negative = inhibition, hits mostly inhibitors | 310,000 compounds, 5.9% hits | AID 504832; note: potency is the fitted concentration of half-maximal effect; % is set by controls: 0 for no effect and ±100 for the full control effect
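Cell-based growth assay: transgenic P. falciparum expressing firefly luciferase, cultured in red cells within RPMI 1640 containing 0.5% w/v Albumax, 24 mM bicarbonate and gentamycin. A drop in luciferase activity indicates inhibition.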
HCV inhibitor – blocks hepatitis C virus; Huh7.5.1 HCVcc-Cre infection, luciferase reporter, 44 h; 340,000 compounds, 3.4% hits; Potency, µM (series often up to 41.8 µM), inactives show at the highest dose activity change, negative = inhibition, hits mostly inhibitors; note: potency is the fitted concentration of half-maximal effect; % is set by controls: 0 for no effect and ±100 for the full control effect
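Whole-lifecycle infectious HCVcc-Cre system; cells 1,000/well, compound then virus (~0.5 moi) added 4 h after plating, 44 h culture. Luciferase read 15 sec following 15 min substrate incubation, room temp.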
Active calls of the source: *; ? = inconclusive; . = not tested or not shown; ! = not active in a repeat; [ ] = another dose, or the depositor's remark. Unless noted, calls come from the whole dose curve; as a rule, active = well fitted curve in the direction sought with a large enough effect; inconclusive = small, poorly fitted or top-dose-only effect, or another doubt; inactive = no such curve, though single readings can be large; an effect the other way counts as inactive or inconclusive.

SMILES	Shiga inhibitor	CHX counter	Pf growth 96h	AMA1 RON2 block	Pf growth 48h	HCV inhibitor
CCCN(CC(=O)Nc1ccc(F)c(F)c1F)C(=O)CCc1nc2ccccc2c(=O)[nH]1	.	.	?	?	?	0.0%
CC(=O)c1cccc(OCc2cc(C(=O)N(C)C(C)c3ccccn3)no2)c1 (configuration not stated)	17.4	8.4	44.5%	18.4%	4.3%	-6.7%
CC1(C(=O)Nc2ccc3c(c2)OCCO3)CSCC(=O)N1CC(F)(F)F (configuration not stated)	.	.	.	-0.7%	.	.
Cn1c(=O)cc(SCC(=O)NCC2COc3ccccc3O2)c2ccccc21 (configuration not stated)	9.8	3.9	2.94µM*	10.9%	3.8%	-1.6%
O=C(Cc1cccs1)NCCS(=O)(=O)N1CCN(c2ccccc2F)CC1	.	.	14.4%	24.5%	-2.0%	0.5%
CC1CN(C(=O)/C(C#N)=C2\N=C(NC(=O)c3ccccc3Cl)c3ccccc32)CC(C)O1 (configuration not stated)	-3.0	-1.5	-8.7%	.	-5.4%	15.9%
COc1ccc(C(C(=O)NCCC(C)C)N(CCN2CCOCC2)C(=O)Cn2nnc3ccccc32)c(OC)c1 (configuration not stated)	-11.1	-1.7	5.22µM*	14.8%	?	11.8%
CC(=O)c1cccc(NC(=O)CSc2ccc(-c3ccc4c(c3)OCO4)nn2)c1	3.2	7.8	19.6%	9.2%	72.8%	11.2µM*
CCO/C=C1/C(=O)N(c2ccc(OC)cc2)C(=O)c2ccccc21	-6.1	8.8	18.3%	5.4%	3.0%	4.4%
CC(C)(C)Nc1c2ccccc2nc2ccccc12	-5.0	-1.6	8.3%	5.7%	?	-26.9%
Cn1c(SCC(=O)c2ccc(-c3ccccc3)cc2)nnc1-c1ccco1	29.2*	28.2*	-8.3%	-2.1%	-12.3%	-12.6%
CCOCCn1c(CN2CCN(c3cccc(Cl)c3)CC2)nc2c1c(=O)n(C)c(=O)n2C	29.5	0.7	-13.0%	-21.0%	.	15.8µM*
CCOC(=O)c1cnc2c(-c3ccc(Cl)cc3)cnn2c1C	31.9	14.1*	?	2.7%	83.6%	27.4%
Cc1ccc(C)c(NC(=O)N2CCc3ccccc3C2)c1	77.7*	42.3*	?	-3.1%	184.2%	-2.8%
O=c1c2c(-c3ccco3)csc2nc(SCc2cn3cccnc3n2)n1-c1ccccc1	13.7	3.8	9.28µM*	15.8µM*	7.38µM*	-26.5%
O=[As]O[As]=O (configuration not stated)	.	.	1.9µM*	.	1.9µM*	.
O=C(COc1ccc(F)cc1)c1c(O)cc(O)cc1O	118.7*	48.1*	?	5.4%	-22.8%	18.7%
C[n+]1c2cc(N)ccc2cc2ccc(N)cc21	.	.	0.0338µM*	-6.3%	0.0478µM*	1.41µM*
O=C(c1cccc([N+](=O)[O-])c1)C12CN3CN(CN(C3)C1)C2	2.7	6.0	57.1%	-2.1%	?	15.3%
COc1ccccc1C(CNC(=O)c1cccc(S(=O)(=O)Nc2ccc(F)cc2)c1)N1CCCC1 (configuration not stated)	.	.	.	-7.9%[11.6 µM]	.	?
CC1=CC(=O)C=CC1=Nc1ccc(N(C)C)cc1	.	.	.	3.98µM*	.	.
CCC1CCc2sc(C(=O)NCC(c3ccc(OC)cc3)N3CCCC3)cc2C1 (configuration not stated)	.	.	?	6.1%	11.7µM*	10µM*
O=C(Nc1ccc(Cl)c(S(=O)(=O)N2CCOCC2)c1)c1ccncc1	.	.	.	8.8%	.	2.4%
CCOC(=O)c1ccc2nc(C)c3c(c2c1)OC(C)C3 (configuration not stated)	-7.3	3.7	7.4%	-3.8%	?	10µM*
Cc1nc(=O)c(-c2ccccc2)c(C)n1-c1ccccc1	-4.0	-3.4	7.8%	-7.2%	2.4%	-0.1%
SMILES	Shiga inhibitor	CHX counter	Pf growth 96h	AMA1 RON2 block	Pf growth 48h	HCV inhibitor
O=C(Oc1ccc(Cl)c2cccnc12)N1CCOCC1	-8.6	-2.0	?	-11.6%	20.4%	-0.7%
CCOC(=O)N/N=C/C=C/c1ccccc1	60.3*	61.3*	?	-2.1%	73.4%	0.9%
CCN=C1SC(CC(N)=O)C(=O)N1CC (configuration not stated)	-7.1	-0.8	34.2%	5.0%	20.1%	11.0%
Cc1ccc(O)c(-c2cc(-c3ccccc3[N+](=O)[O-])[nH]n2)c1	44.4*	19.9*	189.1%	45.6%	?	-22.7%
O=C(NC1CCCC1)C1C2C=CC(C2)C1C(=O)N1CCOCC1 (configuration not stated)	-4.3	-0.6	9.28µM*	-3.6%	10.0%	14.8%
CC(=O)Nc1ccc(NC(=O)c2c(C)nc3ccccn23)cc1	32.3	4.0	.	8.6%	40.9%	2.2%
COc1ccc(Br)cc1S(=O)(=O)N(CC(=O)N1CCN(C)CC1)c1ccccc1	15.1	-2.9	?	-11.9%	-12.7%	-15.5%
Cc1ccc(-n2nc3c(N4CCC(C(=O)NCCc5ccco5)CC4)nnc(C)c3c2C)cc1	-5.0	-0.5	10.1%	-12.6%	?	?
CCOC(=O)c1c(C)n(Cc2ccco2)c2c1cc(O)c1ccccc12	24.7	21.6	.	-10.6%	3.7µM*	-20.4%
CSc1ccc(CN2C(=O)NC3(CCCCC3)C2=O)cc1	-5.6	-0.8	1.0%	4.2%	3.0%	?
CC1CCN(C(=O)CN2C(=O)NC(c3ccccc3)(c3ccccc3)C2=O)CC1	.	.	?	-1.4%	?	10.8%
COC1=C/C(=C/c2c(N)n3cc(C)sc3nc2=O)C=CC1=O	44.6*	41.6*	-26.2%	55.1%	0.9%	-5.7%
COc1ccc(/C=C2\CCc3ccccc3C2=O)cc1Cn1nc(C)cc1C	43.7	21.2*	1.7%	-16.9%	.	?
O=C(OCc1ccc([N+](=O)[O-])cc1)c1ccc2ccccc2n1	-4.5	5.8	-10.6%	-7.7%	5.7%	-7.9%
CN(C)N1C(N)=C(C#N)C(c2ccsc2)C2=C1CC(C)(C)CC2=O (configuration not stated)	7.6	-2.8	13.7%	9.0%	-20.2%	41.2%
COc1cc(C=O)cc(OC)c1OS(=O)(=O)c1ccc(NC(C)=O)cc1	-7.8	-5.4	4.15µM*	-1.6%	27.8%	-23.1%
CCOC(=O)c1sc(N(Cc2ccccc2)C(=O)CCl)nc1C	-4.9	6.4	-17.3%	-8.0%	?	17.8µM*
CCCOP(=O)(c1ccc(N(C)C)cc1)C(O)c1ccc(N(C)C)cc1 (configuration not stated)	-2.2	-2.2	9.2%	10.2%	9.5%	16.0%
COc1ccc(NC(=O)/C(Cl)=C(/Cl)S(=O)(=O)Cc2ccc(C)cc2)cn1	17.3	12.8	?	10.3%	.	2.51µM*
Cc1ccc(-c2ccc(/C=N/c3ncn[nH]3)o2)cc1Cl	25.6	17.1*	15.4%	-6.1%	-3.1%	-7.8%
Cc1ccccc1[N+](=O)[O-]	.	.	?	0.0%	30.4%	2.2%
